Measurements published in paper PMC8222333, “AsCas12a ultra nuclease facilitates the rapid generation of therapeutic cell medicines”.
Where a chain is given by its changes, count along the chain named.

B1: CCGC (dsDNA)
DNA 1: GCTATCTAGTGCTCAGTACGCACTGCCGCAGGAAACTTCTGGCAGGACCAGGTCATGAGATCGGAAGAGCACACGTCTGAACTCCAGTCA
DNA 2: TGACTGGAGTTCAGACGTGTGCTCTTCCGATCTCATGACCTGGTCCTGCCAGAAGTTTCCTGCGGCAGTGCGTACTGAGCACTAGATAGC
RNA: AAUUUCUACUCUUGUAGAUAGGAAACUUCUGGCAGGACC
B2: CCGT (dsDNA)
DNA 1: B1 DNA 1 with C29T
DNA 2: B1 DNA 2 with G62A
RNA: B1 RNA
B3: CGAA (dsDNA)
DNA 1: B1 DNA 1 with C27G, G28A, C29A
DNA 2: B1 DNA 2 with G62T, C63T, G64C
RNA: B1 RNA
B4: CGAC (dsDNA)
DNA 1: B1 DNA 1 with C27G, G28A
DNA 2: B1 DNA 2 with C63T, G64C
RNA: B1 RNA
B5: CGAG (dsDNA)
DNA 1: B1 DNA 1 with C27G, G28A, C29G
DNA 2: B1 DNA 2 with G62C, C63T, G64C
RNA: B1 RNA
B6: CGAT (dsDNA)
DNA 1: B1 DNA 1 with C27G, G28A, C29T
DNA 2: B1 DNA 2 with G62A, C63T, G64C
RNA: B1 RNA
B7: CGCA (dsDNA)
DNA 1: B1 DNA 1 with C27G, G28C, C29A
DNA 2: B1 DNA 2 with G62T, C63G, G64C
RNA: B1 RNA
B8: CGCC (dsDNA)
DNA 1: B1 DNA 1 with C27G, G28C
DNA 2: B1 DNA 2 with C63G, G64C
RNA: B1 RNA
B9: CGCG (dsDNA)
DNA 1: B1 DNA 1 with C27G, G28C, C29G
DNA 2: B1 DNA 2 with G62C, C63G, G64C
RNA: B1 RNA
B10: CGCT (dsDNA)
DNA 1: B1 DNA 1 with C27G, G28C, C29T
DNA 2: B1 DNA 2 with G62A, C63G, G64C
RNA: B1 RNA
B11: CGGA (dsDNA)
DNA 1: B1 DNA 1 with C27G, C29A
DNA 2: B1 DNA 2 with G62T, G64C
RNA: B1 RNA
B12: CGGC (dsDNA)
DNA 1: B1 DNA 1 with C27G
DNA 2: B1 DNA 2 with G64C
RNA: B1 RNA
B13: CGGT (dsDNA)
DNA 1: B1 DNA 1 with C27G, C29T
DNA 2: B1 DNA 2 with G62A, G64C
RNA: B1 RNA
B14: CTAC (dsDNA)
DNA 1: B1 DNA 1 with C27T, G28A
DNA 2: B1 DNA 2 with C63T, G64A
RNA: B1 RNA
B15: CTCG (dsDNA)
DNA 1: B1 DNA 1 with C27T, G28C, C29G
DNA 2: B1 DNA 2 with G62C, C63G, G64A
RNA: B1 RNA
B16: CTGC (dsDNA)
DNA 1: B1 DNA 1 with C27T
DNA 2: B1 DNA 2 with G64A
RNA: B1 RNA
B17: CTGG (dsDNA)
DNA 1: B1 DNA 1 with C27T, C29G
DNA 2: B1 DNA 2 with G62C, G64A
RNA: B1 RNA

Assays:
Assay in all cases: Spec-seq (native PAGE EMSA with sequencing of bound and unbound); 25 mM Tris-HCl pH 7.4, 150 mM KCl, 5 mM MgCl2, 10% glycerol, 1 mM DTT, 40 ng/uL salmon sperm DNA; 400 nM Cas12a, 480 nM crRNA, 50 nM library, 37 C 1 h; native PAGE at room temperature; high values mean tight binding
Details in all cases: protein: recombinant
dAsCas12a S542R = dAsCas12a S542R (Acidaminococcus sp., UniProt U2UMQ6 1-1307, S542R;D908A;E993A;D1235A)
d-enCas12a = d-enCas12a (Acidaminococcus sp., UniProt U2UMQ6 1-1307, E174R;S542R;K548R;D908A;E993A;D1235A)
d-enCas12a-Ultra = d-enCas12a-Ultra (Acidaminococcus sp., UniProt U2UMQ6 1-1307, E174R;S542R;K548R;M537R;F870L;D908A;E993A;D1235A)
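Further: relative affinity from the bound to unbound sequence frequency ratio in Spec-seq.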

| Binder | binding signal (dAsCas12a S542R) [lnKA] | binding signal (d-enCas12a) [lnKA] | binding signal (d-enCas12a-Ultra) [lnKA] |
| --- | --- | --- | --- |
| B1 | -8.39 | -5.85 | -3.33 |
| B2 | -8.47 | -5.88 | -3.38 |
| B3 | -8.66 | -5.81 | -3.32 |
| B4 | -8.8 | -5.58 | -2.94 |
| B5 | -8.83 | -5.83 | -3.31 |
| B6 | -8.8 | -5.8 | -3.4 |
| B7 | -8.48 | -2.19 | -0.537 |
| B8 | -8.54 | -1.48 | -0.384 |
| B9 | -8.29 | -3.31 | -0.79 |
| B10 | -8.52 | -4.5 | -1.29 |
| B11 | -8.76 | -5.73 | -3.26 |
| B12 | -8.51 | -5.63 | -3.15 |
| B13 | -8.62 | -5.84 | -3.41 |
| B14 | -8.27 | -4.66 | -1.69 |
| B15 | -6.92 | -3.29 | -0.685 |
| B16 | -8.71 | -5.32 | -2.48 |
| B17 | -8.46 | -5.9 | -3.29 |
